# “And” between values parts separate entries of the source, which are not always exact repeats. Equal entries are not always repeated. The source made the active and inactive calls.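 Rule for the calls, unless noted: active = compounds whose cell count with miR-34 switched on is under 0.7 times the count with it off; inactive = the rest.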
# Key:
# [1] = liver-stage malaria parasite growth inhibition, primary screen, cell-based, HepG2, luciferase luminescence, HepG2 viability (AID 624349; in the data active = parasite load remaining mostly below about 12%, no sharp cut-off; inactive = mostly above about 10%;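 note: 100% = mean of DMSO negative control wells on the same plate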); details: P. berghei liver stage in HepG2, luciferase luminescence, concentration not given here; parasite load remaining: stronger effect = lower value; viability: measured here: HepG2 viability without parasites
# [2] = stimulators of nuclear beta-catenin in C2C12, primary screen, imaging, WNT3A-conditioned medium, mouse C2C12, NPC library (AID 1117326; in the data active = nuclear beta-catenin stimulation mostly above about 4.2%, no sharp cut-off; inactive = mostly below about 10%); details: stronger effect = higher value
# [3] = stimulators of insulin release from INS-1E, primary screen, cell-based, 5 mM glucose, NPC library (AID 1117329;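 active = compound raises insulin release from rat beta cells at 5 mM glucose, no numeric limit stated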); details: rat INS-1E insulin secretion, at 10 µM, stronger effect = higher value
# [4] = growth inhibition of GSK3B-pretreated HCT116 cells – cell-based, CellTiter-Glo, 0.2 to 20 µM (AID 1117336;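 active = compounds lowering colon cancer cell viability after pretreatment blocking the GSK3B kinase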); details: HCT116 viability after GSK3B inhibitor, at 20 µM, stronger effect = higher value
# [5] = inhibition of endothelial tube formation, primary screen, imaging, VEGF stimulated, CD31 staining, tube area, NPC library (AID 1117340;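 active = compound that reduces growth-factor-driven endothelial tube area in a mixed cell culture, no cutoff stated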); details: VEGF-stimulated ADSC/ECFC co-culture, at 10 µM, stronger effect = higher value
# [6] = glucagon-like peptide 1 release enhancers, primary assay, NCI-H716 cell line, NPC library (AID 1117341;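 active = compound raises GLP1 secretion from the human gut endocrine cells, with no numeric limit stated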); details: NCI-H716 cells, at 10 µM, stronger effect = higher value
# [7] = HCT116 colon cancer cell growth inhibition, primary screen, CellTiter-Glo luminescence, NPC library (AID 1117342;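 active = compounds that lower survival of HCT116 colon cancer cells in the luminescence readout, no numeric limit stated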); details: at 20 µM (top of the series)
# [8] = CellTiter-Glo luminescent readout of SW480 viability loss, NPC library primary (AID 1117343;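 active = compounds that lower viability of the colon cancer cells in the luminescence readout, with no numeric limit stated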); details: CellTiter-Glo luminescence; at 20 µM (top of the series)
# [9] = decreased DLD-1 cellular survival, CellTiter-Glo luminescent readout, NPC compound collection, primary HTS (AID 1117346;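 active = compounds that lower survival of DLD-1 colon cancer cells in the luminescence readout, no cutoff given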); details: DLD-1 viability, CellTiter-Glo luminescence; at 20 µM (top of the series)
# [10] = molecular target: 6-phosphogluconate dehydrogenase, decarboxylating (Homo sapiens) (UniProt P52209); test: 6PGD enzyme inhibitors, primary screen, biochemical, human, recombinant enzyme, NADPH absorbance (AID 1159550;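 active = at least 20% inhibition of 6-phosphogluconate dehydrogenase activity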); details: recombinant 6PGD, NADPH absorbance 341 nm; at 10 µM; stronger effect = higher value
# Sequence of 6-phosphogluconate dehydrogenase, decarboxylating (Homo sapiens) (P52209 whole entry, looked up): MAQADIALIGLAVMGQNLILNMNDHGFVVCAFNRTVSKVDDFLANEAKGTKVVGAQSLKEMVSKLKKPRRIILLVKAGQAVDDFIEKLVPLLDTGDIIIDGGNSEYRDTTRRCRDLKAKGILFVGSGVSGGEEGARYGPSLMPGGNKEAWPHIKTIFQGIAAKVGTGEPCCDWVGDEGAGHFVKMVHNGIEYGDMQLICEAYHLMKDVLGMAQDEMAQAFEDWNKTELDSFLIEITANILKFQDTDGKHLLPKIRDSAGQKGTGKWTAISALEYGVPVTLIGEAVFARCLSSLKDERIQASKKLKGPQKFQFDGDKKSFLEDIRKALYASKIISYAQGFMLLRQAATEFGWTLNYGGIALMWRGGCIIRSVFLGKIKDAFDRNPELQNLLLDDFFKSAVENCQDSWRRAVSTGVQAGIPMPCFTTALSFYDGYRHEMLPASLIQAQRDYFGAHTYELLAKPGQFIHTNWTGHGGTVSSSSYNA
# [11] = differential killing of epithelial or mesenchymal cells, primary screen, imaging, PC-3E GFP, TEM4-18 mCherry, co-culture (AID 1345086;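 active = compounds killing one labelled cell type while sparing the other, by normalised counts and ratio limits, not self-fluorescent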;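 for all read-outs here: cells exposed to compound for 72 h before imaging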;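 for red/green cell ratio (normalised): normalised mesenchymal count divided by normalised epithelial count so high means epithelial killing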); details: imaging cell counts, at 1 µM; for red/green cell ratio (normalised): actives lie on both sides
# [12] = tested on: Aerobactin synthetase IucA (Klebsiella pneumoniae hvKP1); test: Biochemical IucA enzyme inhibition primary screen of the Spectrum library (AID 1346200; call rule not given here;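 note: 100% = wells without compound and 0% = wells lacking enzyme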); details: malachite green pyrophosphate, A620, at 8 µM, stronger effect = lower value
# [13] = sensitizers of A549 cells to miR-34 induction, primary screen, imaging, A549 dox-inducible miR-34, nuclei and caspase counts (AID 1347080); details: A549 miR-34 inducible, Hoechst nuclei count, 48 h
# [14] = molecular target: Mitogen-activated protein kinase 7 (Homo sapiens) (UniProt Q13164); test: ERK5 transactivation activators in reporter cells, primary screen, cell-based, HTS (AID 1508626;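 active = luciferase signal above three times the same-plate solvent-only control wells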;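 note: luciferase driven by Gal4-ERK5 fusion binding five Gal4 sites before minimal TATA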); details: HeLa Gal4-ERK5 transactivation, 18 h, at 5 µM, stronger effect = higher value
# Sequence of Mitogen-activated protein kinase 7 (Homo sapiens) (Q13164 whole entry, looked up, the tested form may be a part): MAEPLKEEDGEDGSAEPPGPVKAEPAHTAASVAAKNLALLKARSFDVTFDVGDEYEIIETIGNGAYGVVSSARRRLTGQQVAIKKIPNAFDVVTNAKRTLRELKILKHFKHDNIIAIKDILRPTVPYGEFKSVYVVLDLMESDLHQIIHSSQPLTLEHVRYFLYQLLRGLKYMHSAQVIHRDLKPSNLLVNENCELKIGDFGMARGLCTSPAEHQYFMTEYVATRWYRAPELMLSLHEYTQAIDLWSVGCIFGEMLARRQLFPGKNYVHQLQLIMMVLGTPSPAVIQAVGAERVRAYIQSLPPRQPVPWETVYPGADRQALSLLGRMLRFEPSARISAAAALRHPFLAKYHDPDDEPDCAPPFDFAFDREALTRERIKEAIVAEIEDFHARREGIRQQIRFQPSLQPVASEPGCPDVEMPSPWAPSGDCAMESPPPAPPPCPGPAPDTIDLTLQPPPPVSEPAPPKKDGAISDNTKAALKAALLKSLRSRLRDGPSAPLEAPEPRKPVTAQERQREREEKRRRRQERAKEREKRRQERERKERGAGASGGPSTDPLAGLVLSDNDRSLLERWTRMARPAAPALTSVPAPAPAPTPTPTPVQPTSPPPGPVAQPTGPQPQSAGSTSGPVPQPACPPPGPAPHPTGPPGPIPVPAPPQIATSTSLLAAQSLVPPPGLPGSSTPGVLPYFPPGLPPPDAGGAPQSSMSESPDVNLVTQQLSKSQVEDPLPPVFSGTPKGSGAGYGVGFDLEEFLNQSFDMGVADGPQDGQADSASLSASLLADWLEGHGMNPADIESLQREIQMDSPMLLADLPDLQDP
# [15] = molecular target: NAD(+) hydrolase SARM1 (Homo sapiens) (UniProt Q6SZW1); test: SARM1 TIR NADase inhibitors, cell lysate, NAD-Glo luminescence (AID 1508614;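 active = compound whose remaining NAD level is above about 45 nM, limit read from the data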;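 note: higher remaining NAD means stronger inhibition of SARM1 NADase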); details: SAM-TIR HEK293T lysate NADase, at 1 µM, stronger effect = higher value
# Sequence of NAD(+) hydrolase SARM1 (Homo sapiens) (Q6SZW1 whole entry, looked up): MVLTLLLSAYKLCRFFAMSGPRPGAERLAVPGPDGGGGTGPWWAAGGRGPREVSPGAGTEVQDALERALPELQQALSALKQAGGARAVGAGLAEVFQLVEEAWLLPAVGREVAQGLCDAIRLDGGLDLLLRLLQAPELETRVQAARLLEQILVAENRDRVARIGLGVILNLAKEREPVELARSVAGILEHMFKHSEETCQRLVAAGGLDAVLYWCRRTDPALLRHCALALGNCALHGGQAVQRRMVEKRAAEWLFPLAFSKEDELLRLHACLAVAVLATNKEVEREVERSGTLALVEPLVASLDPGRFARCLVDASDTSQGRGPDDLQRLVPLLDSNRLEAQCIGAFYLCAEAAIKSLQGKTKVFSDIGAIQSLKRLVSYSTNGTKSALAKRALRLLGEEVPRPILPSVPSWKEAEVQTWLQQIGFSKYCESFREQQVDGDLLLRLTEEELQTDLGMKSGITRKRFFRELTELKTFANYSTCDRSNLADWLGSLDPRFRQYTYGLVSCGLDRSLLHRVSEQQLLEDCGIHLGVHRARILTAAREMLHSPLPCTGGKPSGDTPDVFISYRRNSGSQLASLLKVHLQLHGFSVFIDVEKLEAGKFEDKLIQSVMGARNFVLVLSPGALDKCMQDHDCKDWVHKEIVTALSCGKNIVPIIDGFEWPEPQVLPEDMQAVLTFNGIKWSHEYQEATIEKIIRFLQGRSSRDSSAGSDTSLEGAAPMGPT
# [16] = suppressors of polyQ aggregation in yeast, 75Q-TubU reporter (AID 1593); details: Yeast 75Q polyglutamine aggregation reporter
# [17] = inhibitors of mitochondrial cytochrome c release, biochemical, purified mitochondria (AID 1603); details: stronger effect = lower value;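 note: mouse liver mitochondria challenged with calcium chloride; signal normalized to the plate average as 100%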
# [18] = inhibitors of polyQ protein aggregation (AID 1604); details: polyglutamine-induced protein aggregation inhibition assay; stronger effect = higher value; tested at 2.5 µM
# [19] = survival rescue of mitochondrial mutant cells in low glucose, primary screen, MELAS cybrids, Rieske KO mouse fibroblasts, CellTiter-Glo (AID 1508586;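 active = mean z-score across replicates of 1.96 or higher in either the MELAS or the Rieske mutant cell line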;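 note: z relative to plate mean and SD of compound and empty wells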)
# [20] = viability rescue of complex I mutant cybrids, primary screen, cell-based, galactose medium, ATP luminescence (AID 1645843;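 active = z-score of at least 1.8 in each of two replicates, scored against plate mean and spread of sample wells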;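 note: positive z means more ATP and so rescue of galactose-driven cybrid death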); details: complex I mutant cybrid cells, 72 h, stronger effect = higher value
# [21] = measured here: epithelial PC-3E GFP cell survival
# [22] = measured here: mesenchymal TEM4-18 mCherry cell survival
# [23] = measured here: relative caspase fold change +Dox/-Dox
# [24] = measured here: total cells with miR-34 induction, stronger effect = lower value
# [25] = measured here: total cells without miR-34 induction
# [26] = MELAS cybrid survival, CellTiter-Glo 48 h, stronger effect = higher value
# [27] = Rieske KO mouse fibroblast survival, CellTiter-Glo 72 h
structure (smiles),measurement,setting,value
CC1=C2[C@H]3OC(=O)[C@@H](C)[C@@H]3CC[C@@]2(C)C=CC1=O,parasite load remaining,[1],92.1% (inactive)
same,viability,[1],72.5%
same,nuclear beta-catenin stimulation,[2]; at 10 µM,0.7% (inactive)
same,nuclear beta-catenin stimulation,"[2]; stimulation, at 2 µM",1%
same,insulin secretion stimulation,[3],0% (inactive)
same,viability decrease,[4],1.65% (inactive)
same,tube area decrease,[5],15.6% (inactive)
same,GLP1 secretion stimulation,[6],-0.6% (inactive)
same,inhibition of viability,[7],1.8% (inactive)
same,viability decrease (inhibition),[8],14.6% (inactive)
same,viability decrease (inhibition),[9],3.8% (inactive)
same,inhibition,[10],10.8% (inactive)
same,red/green cell ratio (normalised),[11],0.97 (inactive)
same,normalised cell number,[11]; [21],1.11
same,normalised cell number,[11]; [22],1.07
same,activity remaining,[12],93.8% (inactive)
same,fold change,[13]; stronger effect = lower value,0.915 (inactive)
same,fold change,[13]; [23],0.797
same,cell count,[13]; [24],8180
same,cell count,[13]; [25],8940
same,luciferase signal,[14],44 AU (inactive)
CCOP(=S)(OCC)Oc1ccc2c(C)c(Cl)c(=O)oc2c1,nuclear beta-catenin stimulation,[2]; at 10 µM,8.6% (inactive)
same,nuclear beta-catenin stimulation,"[2]; stimulation, at 2 µM",1.6%
same,insulin secretion stimulation,[3],-1.3% (inactive)
same,viability decrease,[4],-12.5% (inactive)
same,tube area decrease,[5],41% (active)
same,GLP1 secretion stimulation,[6],2.3% (inactive)
same,inhibition of viability,[7],-16% (inactive)
same,viability decrease (inhibition),[8],-55% (inactive)
same,viability decrease (inhibition),[9],-8.8% (inactive)
same,inhibition,[10],6.24% (inactive)
same,red/green cell ratio (normalised),[11],1.09 (inactive)
same,normalised cell number,[11]; [21],0.91
same,normalised cell number,[11]; [22],0.99
same,fold change,[13]; stronger effect = lower value,0.908 (inactive)
same,fold change,[13]; [23],1.03
same,cell count,[13]; [24],8520
same,cell count,[13]; [25],9380
same,remaining NAD,[15],10 nM (inactive)
same,luciferase signal,[14],72 AU (inactive)
CC(C)(C)NCC(O)c1cc(Cl)c(N)c(Cl)c1 (centres undefined),score,[16],1.52
same,cytochrome c release ratio,[17],1.06
same,inhibition of aggregation,[18],29.4%
same,parasite load remaining,[1],72.5% (inactive) and 86% (inactive) and 37.5% (inactive)
same,viability,[1],109% and 74.6% and 102%
same,nuclear beta-catenin stimulation,[2]; at 10 µM,0% (inactive)
same,nuclear beta-catenin stimulation,"[2]; stimulation, at 2 µM",1.4%
same,insulin secretion stimulation,[3],3.8% (inactive)
same,viability decrease,[4],-1.4% (inactive)
same,tube area decrease,[5],13.7% (inactive)
same,GLP1 secretion stimulation,[6],0.6% (inactive)
same,inhibition of viability,[7],24.9% (inactive)
same,viability decrease (inhibition),[8],15.4% (inactive)
same,viability decrease (inhibition),[9],10.4% (inactive)
same,inhibition,[10],-5.11% (inactive)
same,red/green cell ratio (normalised),[11],1.04 (inactive)
same,normalised cell number,[11]; [21],1.05
same,normalised cell number,[11]; [22],1.09
same,activity remaining,[12],115% (inactive)
same,fold change,[13]; stronger effect = lower value,0.844 (inactive) and 0.889 (inactive)
same,fold change,[13]; [23],1.23 and 1.3
same,cell count,[13]; [24],8390 and 9780
same,cell count,[13]; [25],9940 and 11000
same,z-score,[19]; [26],0.503 (inactive) and 0.285 (inactive)
same,z-score,[19]; [27],0.0878 and 0.551
same,remaining NAD,[15],10 nM (inactive)
same,luciferase signal,[14],44 AU (inactive)
same,z-score,[20],0.41 (inactive)
C[C@H]1C(=O)O[C@@H]2CCN3CC=C(COC(=O)[C@](C)(O)[C@]1(C)O)[C@H]23,score,[16],1.29
same,cytochrome c release ratio,[17],0.94
same,inhibition of aggregation,[18],36.1%
same,parasite load remaining,[1],96.1% (inactive) and 65.8% (inactive) and 70.5% (inactive)
same,viability,[1],103% and 66% and 74.5%
same,nuclear beta-catenin stimulation,[2]; at 10 µM,-0.7% (inactive)
same,nuclear beta-catenin stimulation,"[2]; stimulation, at 2 µM",-0.6%
same,insulin secretion stimulation,[3],-0.1% (inactive)
same,viability decrease,[4],-4.9% (inactive)
same,tube area decrease,[5],17.9% (inactive)
same,GLP1 secretion stimulation,[6],-1.4% (inactive)
same,inhibition of viability,[7],-6% (inactive)
same,viability decrease (inhibition),[8],-1.2% (inactive)
same,viability decrease (inhibition),[9],-12.1% (inactive)
same,inhibition,[10],17% (inactive)
same,red/green cell ratio (normalised),[11],1.08 (inactive)
same,normalised cell number,[11]; [21],0.97
same,normalised cell number,[11]; [22],1.05
same,activity remaining,[12],111% (inactive)
same,fold change,[13]; stronger effect = lower value,0.8 (inactive)
same,fold change,[13]; [23],1.54
same,cell count,[13]; [24],8710
same,cell count,[13]; [25],10900
same,luciferase signal,[14],56 AU (inactive)
NCC(CC(=O)O)c1ccc(Cl)cc1 (centres undefined),score,[16],1.02
same,cytochrome c release ratio,[17],0.97
same,inhibition of aggregation,[18],63.5%
same,nuclear beta-catenin stimulation,[2]; at 10 µM,-0.5% (inactive)
same,nuclear beta-catenin stimulation,"[2]; stimulation, at 2 µM",0.7%
same,insulin secretion stimulation,[3],2.7% (inactive)
same,viability decrease,[4],-7.8% (inactive)
same,tube area decrease,[5],-22.1% (inactive)
same,GLP1 secretion stimulation,[6],-2.6% (inactive)
same,inhibition of viability,[7],-14.8% (inactive)
same,viability decrease (inhibition),[8],-1.8% (inactive)
same,viability decrease (inhibition),[9],7.35% (inactive)
same,inhibition,[10],5.14% (inactive)
same,red/green cell ratio (normalised),[11],0.69 (inactive)
same,normalised cell number,[11]; [21],1.3
same,normalised cell number,[11]; [22],0.89
same,activity remaining,[12],103% (inactive)
same,fold change,[13]; stronger effect = lower value,1.01 (inactive) and 0.984 (inactive) and 0.815 (inactive)
same,fold change,[13]; [23],1.78 and 1.11 and 0.933
same,cell count,[13]; [24],7900 and 7930 and 10200
same,cell count,[13]; [25],7820 and 8060 and 12600
same,z-score,[19]; [26],-0.717 (inactive)
same,z-score,[19]; [27],-0.464
same,remaining NAD,[15],10 nM (inactive)
same,luciferase signal,[14],56 AU (inactive)
same,z-score,[20],0.635 (inactive)
CCNc1nc(Cl)nc(NCC)n1,nuclear beta-catenin stimulation,[2]; at 10 µM,0.8% (inactive)
same,nuclear beta-catenin stimulation,"[2]; stimulation, at 2 µM",2.2%
same,insulin secretion stimulation,[3],-1.4% (inactive)
same,viability decrease,[4],-15.2% (inactive)
same,tube area decrease,[5],8.9% (inactive)
same,GLP1 secretion stimulation,[6],1.7% (inactive)
same,inhibition of viability,[7],3.93% (inactive)
same,viability decrease (inhibition),[8],-14.9% (inactive)
same,viability decrease (inhibition),[9],-16.6% (inactive)
same,inhibition,[10],4.55% (inactive)
same,activity remaining,[12],94.3% (inactive)
same,luciferase signal,[14],52 AU (inactive)
CCC(COC(=O)c1cc(OC)c(OC)c(OC)c1)(c1ccccc1)N(C)C (centres undefined),parasite load remaining,[1],36% (inactive)
same,viability,[1],62.6%
same,nuclear beta-catenin stimulation,[2]; at 10 µM,5.9% (inactive)
same,nuclear beta-catenin stimulation,"[2]; stimulation, at 2 µM",1.2%
same,insulin secretion stimulation,[3],2.2% (inactive)
same,viability decrease,[4],49% (inactive)
same,tube area decrease,[5],19.3% (inactive)
same,GLP1 secretion stimulation,[6],5.8% (inactive)
same,inhibition of viability,[7],64.3% (active)
same,viability decrease (inhibition),[8],22.7% (inactive)
same,viability decrease (inhibition),[9],20.6% (inactive)
same,red/green cell ratio (normalised),[11],1 (inactive)
same,normalised cell number,[11]; [21],1.04
same,normalised cell number,[11]; [22],1.04
same,activity remaining,[12],102% (inactive)
same,fold change,[13]; stronger effect = lower value,0.96 (inactive) and 0.993 (inactive)
same,fold change,[13]; [23],0.946 and 0.715
same,cell count,[13]; [24],9130 and 7380
same,cell count,[13]; [25],9520 and 7430
same,z-score,[19]; [26],-0.0948 (inactive) and -0.436 (inactive)
same,z-score,[19]; [27],-0.0807 and -0.229
same,remaining NAD,[15],10 nM (inactive)
same,luciferase signal,[14],28 AU (inactive)
same,z-score,[20],-1.25 (inactive)
